The record followed here is PubChem BioAssay (NCI).

Structures are written as SMILES. Compounds without any hit were thinned out: in the full panel of roughly 83,000, 20% have a hit.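 96-well plates, one dose, 48 hours. Percent growth reported; active if below 10.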 Values without a mark were called inactive. Active and inactive are the calls of the source.

Assay in all cases: NCI-60 one-dose screen, 48 h (100 = growth as untreated, 0 = no growth, -100 = all killed)
Conditions in all cases: 10 µM unless noted

Assay [1] relates to NCI-H23 lung.
Assay [2] has as its system NCI-H226 lung.
For assay [3], the system named is NCI-H322M lung.
The subject of assay [4] is HOP-62 NSCLC.
The subject of assay [5] is NCI-H460 lung.
Assay [6] relates to HOP-92 NSCLC.
Assay [7] concerns NCI-H522 lung.
Assay [8] concerns A549/ATCC NSCLC.
Assay [9] deals with 786-0 renal.
Assay [10] relates to COLO 205 colon.
In assay [11] the test system is DU-145 prostate.
Assay [12] has as its system K-562 leukemia.
Assay [13] relates to MDA-MB-231 breast.
Assay [14] relates to RXF 393 renal.
For assay [15], the system named is SF-268 CNS.
Assay [16] relates to SF-295 CNS.
Assay [17] has as its system SF-539 CNS.
Assay [18] has as its system UACC-257 melanoma.
Assay [19] has as its system M14 melanoma.

Consider `Clc1ccc2[nH]cc(-c3nc(-c4c[nH]c5ncccc45)cs3)c2c1`, for which the growth was 51.7% in assay [1]; 63% in [2]; 59.1% in assay [3]; 54.1% in assay [4]; 19% in [5]; 43.5% in assay [6]. The growth was 46.5% in assay [7]; 21.7% in assay [8]; 27.6% in [9]; 18.3% in assay [10]; 42.1% in assay [11]; 13.1% in assay [12]. In addition, the growth in assay [13] is 37.9%; in [14], 45.5%; in [15], 61.7%; in assay [16], 19.4%; in assay [17], 70.5%; in assay [18], 9.88% (active). The growth in assay [19] was 20.1%.

On to `Fc1cccc(-c2[nH]nc3nc(Nc4cccnc4)sc23)c1`, for which the growth in assay [1] was 43.3%; in [2], 70.8%; in [3], 65.1%; in assay [4], 55.4%; in assay [5], 21.2%; in assay [6], 86.4%. The growth was 16% in assay [7]; 37.8% in assay [8]; 53.6% in [9]; 15.7% in assay [10]; 29.4% in assay [11]; 21% in assay [12]. Moreover, the growth in assay [13] was 78.2%; in assay [14], 44.5%; in assay [15], 60.6%; in assay [16], 27.4%; in assay [17], 24%; in [18], 72.4%. Besides, in [19], the growth was 45.5%.

Consider `Cn1cc(-c2nc(-c3c[nH]c4ncccc34)cs2)c2cc(F)ccc21`, for which the growth in assay [1] is 40.8%; in [2] it was 62.3%; in assay [3], 35.1%; in assay [4], 65.3%; in assay [5], 24.6%; in [6] it was 13.3%. Further, the growth in assay [7] was 22%; in assay [8], 36.3%; in assay [9], 41.3%; in [10], 49.4%; in assay [11], 64.4%; in assay [12], 6.15% (active). Also, the growth is 20% in assay [13]; 43.8% in assay [14]; 44.4% in assay [15]; 19.9% in assay [16]; 53.9% in assay [17]; 53.3% in [18]. Further, the growth in assay [19] is 20.5%.

As to `Cn1cc(-c2nc(-c3c[nH]c4ncccc34)cs2)c2cc(Br)ccc21`, the growth in [1] is 93.5%; in assay [2], 95.7%; in [3], 76.4%; in [4] it was 109%; in [5] it was 81.7%; in [6], 89.1%. Also, the growth in [7] is 86.5%; in [8], 86.7%; in [9], 80.6%; in assay [10], 106%; in assay [11], 73.2%; in assay [12], 59.5%. Moreover, the growth is 84.6% in assay [13]; 75.7% in [14]; 99.1% in [15]; 84.6% in assay [16]; 108% in assay [17]; 120% in [18]. For the same molecule, the growth in [19] is 75.5%.

For `Nc1ccc(Br)cn1`, the growth in assay [1] is 104%; in assay [2], 99.9%; in assay [3], 104%; in assay [4], 101%; in assay [5], 106%; in assay [6], 89.4%. Further, the growth in [7] was 95.4%; in [8] it was 103%; in [9] it was 106%; in assay [10] it was 113%; in assay [11], 112%; in assay [12] it was 117%. Besides, the growth in assay [13] is 99.3%; in assay [14] it was 108%; in assay [15], 110%; in [16], 114%; in assay [17] it was 99.1%; in assay [18], 106%. The growth in assay [19] is 98.6%.

`CC1c2ccccc2N(S(=O)(=O)c2ccccc2)C1C` (configuration not stated): the growth in assay [1] was 89.4%; in [2], 88.4%; in assay [3], 102%; in assay [4] it was 95.4%; in assay [5], 115%; in assay [6] it was 86.8%. In addition, the growth is 76.9% in assay [7]; 92% in assay [8]; 102% in assay [9]; 97.6% in [10]; 102% in assay [11]; 34.1% in assay [12]. The growth is 91.2% in assay [13]; 88% in assay [14]; 102% in assay [15]; 94.9% in assay [16]; 104% in assay [17]; 93.6% in assay [18]. Also, the growth in assay [19] is 77.6%.

For `Brc1ccc2[nH]cc(-c3nc(-c4c[nH]c5ncccc45)cs3)c2c1`, the growth in assay [1] is 47%; in [2], 62.4%; in assay [3], 42%; in assay [4] it was 56.6%; in assay [5], 15.7%; in assay [6], 47.9%. Besides, the growth in assay [7] is 25%; in [8], 22.9%; in [9], 10.4%; in assay [10] it was 18.5%; in assay [11], 39.8%; in assay [12], 4.74% (active). The growth in assay [13] is 24.9%; in [14] it was 21.8%; in assay [15], 59%; in assay [16], 5.5% (active); in assay [17], 50.9%; in assay [18], -6.38% (active). Also, the growth in assay [19] was 8.64% (active).

Take `C/C(=N\NC(=O)C(C)SC(C)C(=O)N/N=C(\C)c1cccnc1)c1cccnc1` (configuration not stated): the growth was 103% in [1]; 106% in assay [2]; 104% in assay [3]; 106% in [4]; 104% in assay [5]; 114% in assay [6]. Besides, the growth is 77.4% in assay [7]; 108% in assay [8]; 115% in assay [9]; 107% in assay [10]; 111% in assay [11]; 91.9% in [12]. Besides, the growth in [13] is 109%; in assay [14], 130%; in assay [15], 108%; in [16], 116%; in assay [17], 104%; in assay [18] it was 113%. In assay [19], the growth is 111%.
